Measurements from PubChem BioAssay AID504905 (The Scripps Research Institute Molecular Screening Center, 2011).
The other results are listed elsewhere or left out. Active and inactive are the calls of the source. No stated cut-off is given here; in the data, active means activation above about 17%; inactive means the rest.

target: 5-hydroxytryptamine receptor 5A (Homo sapiens) (UniProt P47898); experiment: HTR5A agonists in cells, counter-screen for OPRM1-OPRD1 heterodimer agonist project, cell-based, luminescence (AID 504905); conditions: HTR5A agonist counterscreen, at 9.3 µM, stronger effect = higher value;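 further: 0% = vehicle-treated cells and 100% = reference agonist response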
Sequence (P47898 whole entry, looked up): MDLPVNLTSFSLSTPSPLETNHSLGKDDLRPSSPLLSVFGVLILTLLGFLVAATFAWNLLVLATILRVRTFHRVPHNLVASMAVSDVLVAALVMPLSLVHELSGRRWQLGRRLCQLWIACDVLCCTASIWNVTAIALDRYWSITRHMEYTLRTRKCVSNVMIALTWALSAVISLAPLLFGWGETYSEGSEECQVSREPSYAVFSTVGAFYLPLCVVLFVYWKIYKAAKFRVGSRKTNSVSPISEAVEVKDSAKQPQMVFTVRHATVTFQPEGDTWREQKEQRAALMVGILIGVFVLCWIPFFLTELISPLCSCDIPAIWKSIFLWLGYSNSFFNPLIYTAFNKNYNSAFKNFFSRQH

Row | SMILES | activation
1 | C[C@]12CC[C@H](O)C[C@H]1CC[C@@H]1C2CC[C@]2(C)[C@@H](C3=CC(=O)OC3)[C@@H](O)C[C@]12O (some centres undefined) | -0.48% (inactive)
2 | CCC1(C)CC(CCNCc2ccc(N(C)C)cc2)(c2ccc(F)cc2)CCO1 (centres undefined) | 0.44% (inactive)
3 | COC1C(O)C(C)OC(OC2CCC3(C=O)C(CCC4C3CCC3(C)C(C5=CC(=O)OC5)CCC43O)C2)C1O (centres undefined) | 13.7% (inactive)
4 | CCOC(=O)C1(CCc2ccccc2)CCN(Cc2ccco2)CC1 | 3.8% (inactive)
